Shown are actives, neighbours in structure and some others; about 11% of the full set was active somewhere.
Pf growth 96h: inhibits malaria parasite growth, 96 h; P. falciparum luciferase reporter growth, 96 h; Potency, µM (highest dose often 28.7 µM), hits mostly inhibitors; 320,000 tested, 6.9% active
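Erythrocytes infected with luciferase-expressing P. falciparum were dispensed at 2% hematocrit and 0.05% parasitemia (final), then incubated with compounds 96 hours at 37 C in 5% CO2. Luminescence after detection reagent addition reported growth.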
Pf growth 48h: P. falciparum growth inhibition at 48 hours (one generation); 310,000 tested, 5.9% active; Potency, µM (doses to about 28.7 µM), actives largely listed as inhibitors; P. falciparum luciferase growth in erythrocytes, 48 h
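Luciferase-expressing P. falciparum in infected erythrocytes (2% hematocrit, 0.1% parasitemia final) in RPMI 1640/0.5% Albumax were exposed to compound for 48 hours at 37 C, 5% CO2; growth read as luminescence.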
HCV inhibitor: inhibitors of hepatitis C virus infection. Huh7.5.1 HCVcc-Cre infection, luciferase reporter, 44 h. Potency, µM (highest dose often 41.8 µM), hits mostly inhibitors. 340,000 tested, 3.4% active
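Reporter virus HCVcc-Cre (~0.5 moi) infects cells exposed to compound; seeding density 1,000 cells/well with 4 h settling beforehand. Luminescence, 15 sec read, taken 44 h post-infection following a 15 min RT substrate incubation.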
AmpC inh no detg: inhibitors of E. coli AmpC beta-lactamase without detergent; Potency, µM (titrated, usually from 57.1 µM), hits mostly inhibitors; 330,000 tested, 0.52% active; AmpC nitrocefin hydrolysis, absorbance 480 nm, 0.0001% Triton; P00811; note: nearly all actives have a fitted effect of over 20% in size
Target sequence (P00811 whole entry, looked up): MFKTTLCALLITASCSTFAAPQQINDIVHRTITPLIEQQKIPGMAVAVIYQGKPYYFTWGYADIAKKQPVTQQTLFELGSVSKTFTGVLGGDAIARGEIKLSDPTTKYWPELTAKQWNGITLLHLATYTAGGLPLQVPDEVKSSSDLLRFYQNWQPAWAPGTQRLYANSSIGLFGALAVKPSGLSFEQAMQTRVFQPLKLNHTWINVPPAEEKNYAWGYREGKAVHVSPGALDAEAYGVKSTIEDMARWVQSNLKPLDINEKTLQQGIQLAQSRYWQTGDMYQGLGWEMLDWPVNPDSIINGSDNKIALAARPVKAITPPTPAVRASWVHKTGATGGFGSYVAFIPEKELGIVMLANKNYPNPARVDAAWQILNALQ
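20 mM phosphate pH 7.0 + 0.01% (detergent screen) or 0.0001% Triton X-100; 5.3 nM AmpC reagent; cpd preinc 15 min RT; nitrocefin (800 uM stock) to start; A480 q20 s × 4 min; Activity was normalised to no-enzyme and no-compound control wells.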
AMA1 RON2 block: AMA1-RON2 (P. falciparum) interaction inhibition. AlphaScreen AMA1-biotinylated RON2 peptide binding. Potency, µM (titrated, usually from 58.2 µM), actives largely listed as inhibitors. 360,000 tested, 0.2% active. AID 720542; note: nearly all actives have a fitted effect of over 45% in size
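AMA1 (3D7) with his tag at 25 nM final met compounds first, then biotinylated RON2 peptide at 25 nM; detection used donor plus acceptor beads, 10 µg/mL apiece, read by AlphaScreen after 30 min at room temperature.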
AmpC inh detg: blocks E. coli AmpC beta-lactamase in detergent assay | P00811 | AmpC hydrolysis of nitrocefin, absorbance 480 nm, 0.01% Triton | Potency, µM (highest dose often 114 µM), actives largely listed as inhibitors | 370,000 tested, 0.041% active | AID 485294; note: nearly all actives have a fitted effect of over 25% in size
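AmpC (5.3 nM in the dispensed reagent) in 20 mM phosphate pH 7.0 with 0.01% (detergent screen) or 0.0001% Triton X-100 was preincubated with compounds for 15 min at room temperature. Nitrocefin was then added from an 800 uM solution, and hydrolysis was followed at 480 nm.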
Numbers stand for hits; . = inactive; ? = inconclusive; / = no result shown; ! = not active in a repeat; [ ] = another dose, or the depositor's remark. Calls come from the whole dose curve; as a rule, active = well fitted curve in the direction sought with a large enough effect; inconclusive = small, poorly fitted or top-dose-only effect, or another doubt; inactive = no such curve, though single readings can be large; an effect the other way counts as inactive or inconclusive.

SMILES | Pf growth 96h | Pf growth 48h | HCV inhibitor | AmpC inh no detg | AMA1 RON2 block | AmpC inh detg
Cc1ccc(C(=O)Nc2cccc(C(=O)OCc3cc(=O)n4nc(C5CC5)sc4n3)c2)cc1 | / | / | / | / | / | .
Cc1ccsc1CN(C)C(=O)C(NC(=O)c1cccc(S(=O)(=O)N2CCOCC2)c1)C(C)C (stereo not drawn) | ? | 13µM | . | . | . | ?
Cc1ccc(N/C(CSC(N)=O)=N\S(=O)(=O)c2ccc(C)cc2)cc1 | / | / | . | . | . | .
CCc1ccc(S(=O)(=O)c2nnn3c2nc(NCCC(C)C)c2cc(Cl)ccc23)cc1 | / | / | / | / | / | .
CCCCn1c(=O)c2oc3ccccc3c2n(Cc2ccccc2C)c1=O | / | / | / | / | / | .
Cn1c(O)c(C=NC2CC3CCC2(C)C3(C)C)c(=O)[nH]c1=O (stereo not drawn) | ? | ? | . | . | . | ?
Cc1ccc(NC(=O)CCn2c(=O)c3cccn3c3ccccc32)cc1Cl | / | / | / | / | / | .
O=C(Nc1ccccc1SCC1CSc2nc3ccccc3c(=O)n21)c1cccc(Cl)c1 (stereo not drawn) | ? | 10µM | . | ? | . | .
COc1ccc(NC(C)C(=O)Nc2cc(C(F)(F)F)ccc2N2CCOCC2)c(OC)c1 (stereo not drawn) | 0.046µM | 0.12µM | ? | . | . | ?
CCOCCCNC(=O)c1cnc2sc(N3CCCCC3)nn2c1=O | / | / | / | / | / | .
CC(C)[C@H]1CN=C2N(C[C@H](C)NC(=O)CCC3CCCCC3)[C@H](Cc3ccc(O)cc3)CN21 | 4.15µM | 11.7µM | . | . | . | .
NC(=O)C1CCN(c2ccc3c(c2)S(=O)(=O)c2ccccc2C3=O)CC1 | / | / | ? | / | . | /
N#Cc1ccc(-c2ccc(OCC(O)CN3CCOCC3)cc2)cc1 (stereo not drawn) | . | . | . | . | . | .
COc1cccc(-c2csc(N3CCN(C(=S)Nc4ccccc4)CC3)n2)c1 | ? | ? | . | . | . | .
Cn1c(=O)n(C)c2cc(NS(=O)(=O)c3ccc(Br)s3)ccc21 | 9.28µM | . | . | . | . | .
O=C(CSc1nc(O)cc(=O)n1-c1ccccc1)Nc1ccccn1 | . | . | . | 11.2µM | . | .
O=C1NCC(c2ccccc2)C1C(=O)N/N=C/c1ccc(Cl)s1 (stereo not drawn) | 7.4µM | . | . | . | . | .
COc1cccc(C(c2nnnn2Cc2ccco2)N2CCN(c3cccc(C)c3C)CC2)c1OC (stereo not drawn) | . | 9.3µM | 11µM | . | . | .
COc1ccc(-c2cn3c(n2)sc2cc(C(=O)NCc4cccs4)ccc23)cc1 | / | / | / | / | / | .
Cc1ccc(-n2ncc(C(=O)NC3CCCCC3)c2C2CCN(C(=O)OC(C)(C)C)CC2)cc1 | / | / | / | / | / | .
COC(=O)c1c(C(=O)OC)c(-c2ccc(C(C)(C)C)cc2)n2c1CS(=O)C2 (stereo not drawn) | ? | 10.4µM | . | . | . | ?
O=C1Nc2ccc(S(=O)(=O)NCc3ccccn3)c3cccc1c23 | 10.4µM | / | . | . | . | .
CC(C)CCN(C(=O)CCSc1ccc(F)cc1)c1c(N)n(Cc2ccccc2)c(=O)[nH]c1=O | ? | 9.3µM | . | . | . | .
O=C(Nc1ccc(Nc2ccccc2)cc1)c1cc([N+](=O)[O-])ccc1Cl | ? | ? | 11µM | . | . | .
COc1ccc2c(c1)CCc1c(C(=O)N3CCCc4ccccc43)noc1-2 | . | 6.6µM | ? | . | . | .
SMILES | Pf growth 96h | Pf growth 48h | HCV inhibitor | AmpC inh no detg | AMA1 RON2 block | AmpC inh detg
O=C(CCl)Nc1cccc(-c2cnc3ccccc3n2)c1 | / | 1µM | ? | . | . | .
O=C(CSc1cccc2cccnc12)Nc1ccc(S(=O)(=O)N2CCOCC2)cc1 | . | 12µM | . | . | . | .
CCN(CC)c1ccc(NC(=O)CN2CCN(S(=O)(=O)c3cc(Cl)ccc3OC)CC2)cc1 | / | 10µM | ? | . | ? | .
FC(F)(F)C1=CC(c2ccccc2)=NCCN1 | ? | ? | . | . | . | .
O=C(N/N=C/c1ccc2c(c1)OCO2)c1ccc(NC(=O)c2ccc(F)cc2)cc1 | . | 2.3µM | . | ? | . | .
CC(=O)Nc1cc(C(F)(F)F)ccc1N1CCOCC1 | / | . | . | / | . | .
Cc1cc(NS(=O)(=O)c2ccc(N)cc2)nc(C)n1 | . | . | / | / | / | /
Clc1ccc(COc2ccccc2CNCc2cccnc2)cc1 | 4.65µM | / | 10µM | . | . | ?
CN(C)CCOC(=O)c1cccc(Br)c1 | . | / | . | . | . | ?
CC(C)(C)c1ccc(CSc2ccc(S(=O)(=O)N3CCOCC3)cn2)cc1 | ? | 10.4µM | 10µM | . | . | ?
Cc1cc(C)nc(N2CCC(C(=O)O)CC2)n1 | . | . | . | . | . | ?
Cc1cccc(NC(=S)NC2CC3CCCC(C2)N3Cc2ccccc2)c1C (stereo not drawn) | . | 5.9µM | ? | . | . | .
O=C(Nc1ccc(-c2csc(Nc3cccc(C(F)(F)F)c3)n2)cc1)c1cc([N+](=O)[O-])cc(C(F)(F)F)c1 | 0.47µM | 0.83µM | ? | . | . | .
CCN(CC)CCNC(=O)c1sc2nc3n(c(=O)c2c1C)CCCCC3 | / | / | / | / | / | .
O=C(O)CNC(=O)c1ccc(Sc2ccccc2)c([N+](=O)[O-])c1 | . | . | . | . | . | .
O=C(NCc1ccco1)c1ccc(Cn2c(=O)c3ccccc3n(Cc3cccc(Cl)c3)c2=O)cc1 | / | / | ? | . | . | ?
CC1Sc2ccc(C(=O)NCc3cccc(C(F)(F)F)c3)cc2NC1=O (stereo not drawn) | . | ? | 22.4µM | . | . | .
CCOCCn1ccc2c(OCC(=O)Nc3ccc(C(N)=O)cc3)cccc2c1=O | / | / | / | / | / | .
O=C(NNC(=O)C12CC3CC(CC(C3)C1)C2)c1csc(N2CCOCC2)n1 | 13µM | ? | . | . | . | .
Cc1nn(C(C)C(=O)NCCc2cccs2)c(=O)c2nn(-c3ccccc3)c(C)c12 (stereo not drawn) | 13µM | . | . | . | . | .
COc1ccc(CNCCC(c2ccc(OC(C)C)cc2)c2ccccc2OC)cc1OC (stereo not drawn) | ? | 13µM | 13µM | . | . | .
CCOC(=O)c1cc(-c2ccccc2)n(CCC(=O)Nc2nc3c(C)cccc3s2)c1C | / | / | / | / | / | .
Cc1cc(C)nc(-n2nc(C)cc2NC(=O)CN2CCc3ccccc3C2)n1 | . | 4.15µM | . | . | . | ?
CCOc1ccccc1OCCCC(=O)Nc1cccc(S(=O)(=O)N2CCOCC2)c1 | ? | 13µM | ? | . | . | .

Compound activity deposited in PubChem by National Center for Advancing Translational Sciences (NCATS).
